Tests used:
Assay in all cases: PBM binding z-score (relative to random genomic background probes); higher = stronger binding; sequences stand for … in GC…GCGATTGACAGCGTAGAATGAAGG
[1] = test system: FXR:RXRa (NR concentration 270 nM, RXRa partner concentration 90 nM)
How it was run: (§1)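 Binding z-scores were set against random background probes. The data came from custom Agilent 4×180K protein-binding microarrays carrying double-stranded probes with 34-nt variable regions, incubated 1 h with ligand-free nuclear receptor dimers. Partner-specific antibodies detected binding, and scanned fluorescence was regression-normalized.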

[2] = test system: LXRa:RXRa (NR concentration 270 nM, RXRa partner concentration 90 nM)
How it was run: as §1

[3] = test system: LXRa homodimer (NR concentration 270 nM)
How it was run: as §1

[4] = test system: LXRb:RXRa (NR concentration 270 nM, RXRa partner concentration 90 nM)
How it was run: as §1

[5] = test system: LXRb homodimer (NR concentration 270 nM)
How it was run: as §1

[6] = test system: PPARa:RXRa (NR concentration 270 nM, RXRa partner concentration 90 nM)
How it was run: as §1

[7] = test system: PPARg:RXRa (NR concentration 180 nM, RXRa partner concentration 90 nM)
How it was run: as §1

[8] = test system: PPARg:RXRa 270nM:90nM, anti-RXR (NR concentration 270 nM, RXRa partner concentration 90 nM)
How it was run: as §1

[9] = test system: PPARg:RXRa 30nM:10nM, anti-RXR (NR concentration 30 nM, RXRa partner concentration 10 nM)
How it was run: as §1

[10] = test system: PPARg:RXRa 90nM:30nM, anti-RXR (NR concentration 90 nM, RXRa partner concentration 30 nM)
How it was run: as §1

Sequence | PBM binding z-score [1] | PBM binding z-score [2] | PBM binding z-score [3] | PBM binding z-score [4] | PBM binding z-score [5] | PBM binding z-score [6] | PBM binding z-score [7] | PBM binding z-score [8] | PBM binding z-score [9] | PBM binding z-score [10]
CTTGCTAGGTCAATGGTCAGCTAAAGCAGCTCGC | 2.93 | 2.77 | 0.107 | 1.33 | -0.0348 | 3.41 | 5.43 | 5.94 | 4.16 | 5.69
ACTTACAGGTCAACGAGGTTATAGCACGCGTATA | 6.79 | 5.97 | 3.32 | 4.66 | 1.8 | 5.76 | 5.5 | 5.63 | 2.14 | 4.37
CCTTACGGGTCCCGAGGTTATAGCACGACGAGCG | 0.0402 | 0.394 | -0.262 | 0.124 | -0.6 | 0.95 | 0.635 | -0.283 | -0.617 | -0.745
CGAACTAGGTCAGAAAAGGACAGTGAAGGATGAT | 1.84 | 0.723 | -0.125 | 0.338 | -0.514 | 2.87 | 4.64 | 4.06 | 1.43 | 3
TAGCGTAGGTCATTCAGGGGCCAGTATAGAAAGC | 4.91 | 4.31 | 0.816 | 3.43 | 1.24 | 4.19 | 1.8 | 2.55 | 0.626 | 1.6
ACAGACAGGTGATGAGGGTAACTCAGGCTATCAT | 0.367 | -0.0236 | 0.0191 | 0.0104 | -0.517 | 0.465 | 0.8 | -0.0214 | 0.142 | -0.218
GTACCAAGGTGAATAGGTCATTGATGAGTAGGCG | 2.6 | 2.66 | 1.28 | 2.14 | -0.295 | 3.87 | 3.39 | 3.52 | 1.55 | 2.85
ACTAGTTGGTCAGCTGAGGTCACTCACAATTCGG | 2.19 | 2.57 | 1.98 | 2.87 | 0.671 | 3.26 | 1.04 | 1.68 | 0.169 | 1.19
CCTGCTAGGTCAATTGTCAGCTAAAGCAGCTCGC | 2.8 | 2 | 0.111 | 1.6 | 0.259 | 2.77 | 1.83 | 2.46 | -0.128 | 1.54
CCGACTGGGGCAGAAAGATTACCATACCATCCGG | -0.557 | -0.807 | -0.423 | -0.639 | -1 | -0.291 | 0.958 | -0.112 | -0.469 | -0.456
AATACAGGCTCATCGTAGGCCAGAGTACGCACAG | -0.253 | -0.407 | -0.211 | -0.712 | -0.726 | -0.569 | 0.784 | -0.256 | -0.133 | -0.254
GCTGCTAGGTCAACTGGTGGTCAGCTAAAGCTCG | 4.15 | 3.04 | -0.00351 | 1.99 | -0.442 | 3.55 | 2.75 | 3.48 | 0.603 | 2.25
GCGACTGGGGCAAAGCAGGCTACCATAAGGTTGG | -0.319 | -0.696 | -0.699 | -0.682 | -0.971 | 0.527 | 0.941 | 0.966 | -0.413 | 0.272
CGAACTAGGTCATTGACAGCACAGTGAATAGTAA | 4.2 | 2.64 | 0.265 | 2.07 | 0.329 | 4.78 | 7.32 | 6.23 | 3.86 | 5.6
GCAGACAGGTGAAACGCAGATAACTCAGGGTGGC | -0.337 | -0.00809 | -0.429 | -0.285 | -0.813 | 0.654 | 1.04 | -0.0865 | -0.367 | -0.137
TCTTGTAGATCAACAGGAGGTCAAGAAAGATCGA | 2.21 | 3.53 | 3.02 | 3.32 | 0.366 | 3.71 | 1.04 | 2.25 | 2.55 | 2.35
TAGCCTAGGTCATTCAGGGGCGAGTATAGAAAGC | 5.04 | 5.21 | 0.875 | 3.77 | 1.13 | 3.69 | 2.21 | 2.4 | 0.501 | 1.61
CCTAACAGGCCAGGGTCACTCAAGCATTTCGCTT | 2.05 | 1.86 | -0.195 | 2.38 | -0.349 | 3.2 | 0.798 | 1.41 | -0.181 | 0.356
CCTAACGGGTCACTCCAGGTTATAGCATCGGAGT | 3.94 | 7.24 | 1.46 | 4.81 | 0.101 | 3.5 | 2.32 | 2.54 | 0.338 | 1.43
GCTGCCAGGTCAGGTTGGTCAGCTAACGGGTACG | 1.58 | 0.973 | -0.337 | 0.712 | -0.51 | 1.64 | 0.272 | 0.752 | -0.562 | 0.147
TAGCCTACGTCATTGGGCCAGTATAGTACGCATC | -0.593 | -0.86 | -0.485 | -0.66 | -0.257 | -0.37 | 0.495 | -0.589 | -0.293 | -0.205
CCTACTGAGCCACGAAAGGTCATTGATTCAGTGA | 3.68 | 5.05 | 5.31 | 4.22 | 1.09 | 4.21 | 1.27 | 2.77 | 0.973 | 1.93
GGAACGGGGGCAAAGTTGATAGCATCTGTCGACG | 3.75 | 3.32 | 0.259 | 4.64 | 6.22 | 5.56 | 9.31 | 8.52 | 9.53 | 9.94
ATCTCTTGGTAAGACTCAGTTCAGTGAAGAACGC | 0.584 | 0.976 | 0.839 | 0.676 | 1.08 | 0.0896 | -0.159 | 0.141 | 0.448 | 0.216
